Results as given in PubChem BioAssay (NCI).
Several values for one entry are separate records, joined by “and”; a condition that tells them apart may be missing. Equal values may be shown once. This is part of a sample that, as a whole, favours compounds with a hit. Of some 83,000 tested, about 20% had one in any assay.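 Assay: single dose, 48 h. Readout: percent growth (0 = no net growth; negative = cell death). Active: <10.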 Activity calls are given as the source filed them.

What follows are molecules tested on HL-60(TB) leukemia (assay: NCI-60 one-dose screen, 48 h (100 = growth as untreated, 0 = no growth, -100 = all killed)). Settings: 10 µM unless noted.

| SMILES | growth |
| --- | --- |
| N#Cc1cc(-c2nc3ccccc3s2)c(=O)n(NS(=O)(=O)c2ccc(Cl)cc2)c1N | 103% (inactive) |
| COc1ccc(/C=C/c2nnc(/C=C/c3ccc(OC)c(OC)c3)o2)cc1OC | 12.1% (inactive) |
| CC1(C(=O)O)NC(C(=O)O)Cc2c1[nH]c1ccccc21 (stereo not given) | 99.8% (inactive) |
| Nc1cc(N)c2cccnc2c1O | 59.6% (inactive) |
| CCN(CC)CCCC(CNc1ccnc2cc(Cl)ccc12)c1ccc(Cl)cc1 (stereo not given) | -40.4% (active) and -71% (active) |
| Clc1ccc(NC(Nc2ccc(Cl)cc2)C(Cl)(Cl)Cl)cc1 | 93.3% (inactive) and 83.6% (inactive) |
| Nc1c(O)c(S(=O)(=O)O)c(O)c2c1C(=O)c1ccccc1C2=O | -8.61% (active) |
| CSc1nc(N)c(N)c(N)n1 | 77.8% (inactive) |
| CCCCCCCCCCCC(=O)NCCCN(C)C | 83.7% (inactive) |
| N#CC1=C(N)Oc2c(sc3c(F)cccc23)C1c1ccc(F)cc1 (stereo not given) | 5.96% (active) |
| COc1cc(CNC(=O)/C=C/C=C/c2ccc3c(c2)OCO3)ccc1OCc1cn(-c2ccc(Cl)c(Cl)c2)nn1 | 85.4% (inactive) |
| COc1ccc(-c2nnc3n(C)c(=O)c4ccccc4n23)cc1N | -22.8% (active) |
| CC(C)(C)c1cc(C(=O)Nc2ccc(C(=O)NCCN)cc2)cc(C(C)(C)C)c1 | -68.4% (active) |
| Nc1ccccc1SC(CC(=O)c1ccccc1)c1c(Cl)cccc1Cl (stereo not given) | 54.8% (inactive) |
| COc1cccc([C@H]2c3[nH]c4ccccc4c3C[C@H]3C(=O)N(CCCCCCC(=O)NO)CC(=O)N23)c1 | 31% (inactive) |
| COc1cc(-c2nc(-c3nnc(-c4ccc(F)c(Cl)c4)o3)c3ccccn23)cc(OC)c1OC | 56.4% (inactive) |
| COc1cccc(/C=N/Nc2nc3ccccc3s2)c1OC | 49.9% (inactive) |
| COC1=CC(c2ccc[nH]2)=N/C1=C\c1[nH]c(C)c(C(=O)CCCCC(=O)NCc2ccccc2)c1C | 69% (inactive) |
| O=C1OC(c2ccccc2)=N/C1=C\c1ccccc1 | 113% (inactive) |
| COc1cc(-c2cncn2-c2ccc(-c3nc4ccc(F)cc4s3)cc2)ccc1F | 53.1% (inactive) |

| SMILES | growth |
| --- | --- |
| O=c1c(/C=C/c2ccco2)nnc(SCCN2CCOCC2)n1/N=C/c1ccc([N+](=O)[O-])cc1 | 87.9% (inactive) |
| Cc1nnc(NC(=O)c2nc(S(=O)(=O)Cc3ccc(F)cc3)ncc2Cl)s1 | -30.5% (active) |
| O=C(Cn1c(=O)sc2ccccc21)NNS(=O)(=O)c1ccccc1[N+](=O)[O-] | 94.9% (inactive) |
| CCCC1CCC(=C2C(=O)CCC2=O)O1 (stereo not given) | 148% (inactive) and 153% (inactive) |
| CC(=O)c1c(O)cc2c3c1OC(C)(C)C1CCC(C)(CC31)O2 (stereo not given) | 89.2% (inactive) |
| Cc1[nH]c2ccccc2c(=O)c1CC=C(Cl)Cl | 57.5% (inactive) |
| Nc1nc2c3ccncc3cc(-c3cccc(Cl)c3)c2c2cnccc12 | 6.71% (active) |
| Cc1ccc2sc3c(NCCCNCCO)nc4ccccc4c3c(=O)c2c1 | -0.607% (active) |
| CC(=O)Oc1c(C)c(C)c2c(c1C)CCC(C)(CC(=O)OCCCCCCCCCCC[P+](c1ccccc1)(c1ccccc1)c1ccccc1)O2 (stereo not given) | -34.8% (active) |
| CCCCCCN1C(=O)CN=C1Nc1ccc2cc3ccc(NC4=NCC(=O)N4CCCCCC)cc3nc2c1 | 50.1% (inactive) |
| c1cc(N2CCCC2)c2nc(-c3[nH]ncc3Nc3ncnc4[nH]ccc34)[nH]c2c1 | -15.9% (active) |
| Nc1cc2c(cc1N)-c1ccccc1C2 | 7.76% (active) and 64.3% (inactive) |
| COc1ccc(/C=C2/SC(=S)NC2=O)c(OC)c1OC | 83.8% (inactive) |
| c1ccc2c(CC3=NCCN3)cccc2c1 | 107% (inactive) and 103% (inactive) |
| CCCCCCCCCCCCCCCCCCOc1cccc(CCOP(=O)(O)OCC[N+](C)(C)C)c1 | 73.4% (inactive) |
| O=C1C(=O)c2ccccc2C(O)=C1CCCc1ccc(C2CCCC2)cc1 | 20.6% (inactive) |
| CNC(=O)NCC1OC(n2cnc3c(NC(=O)Nc4ccccc4)ncnc32)C(O[Si](C)(C)C(C)(C)C)C1O[Si](C)(C)C(C)(C)C (stereo not given) | 23.5% (inactive) |
| O=C(CCCn1c2c(sc3ccccc32)c(=O)n2nnc(-c3ccccc3)c12)NCCc1cnc[nH]1 | 82.4% (inactive) |
| CNC(=O)c1ccccc1Nc1nc(Nc2ccc3c(c2OC)CCC[C@H](N2CCN(CCO)CC2)C3)ncc1Cl | -45.7% (active) |
| CN(C)Cc1ccccn1 | 108% (inactive) |
